Test [1] deals with T1, Serine/threonine-protein kinase 17A (Homo sapiens) (UniProt Q9UEE5).
T1 sequence (whole entry): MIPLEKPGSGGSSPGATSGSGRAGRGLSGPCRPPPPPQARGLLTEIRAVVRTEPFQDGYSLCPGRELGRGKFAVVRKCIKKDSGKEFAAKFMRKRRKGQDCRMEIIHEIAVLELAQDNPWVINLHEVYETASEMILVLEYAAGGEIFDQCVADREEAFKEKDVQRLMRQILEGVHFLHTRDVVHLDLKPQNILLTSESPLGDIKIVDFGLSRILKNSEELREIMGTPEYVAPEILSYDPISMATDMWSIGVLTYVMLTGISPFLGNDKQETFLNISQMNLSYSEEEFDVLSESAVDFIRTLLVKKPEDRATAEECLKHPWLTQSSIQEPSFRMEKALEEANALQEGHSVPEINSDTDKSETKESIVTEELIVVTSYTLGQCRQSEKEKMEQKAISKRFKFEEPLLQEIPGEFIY
The conditions noted are these: at 10 µM.

Test [2] deals with T2, Dual specificity tyrosine-phosphorylation-regulated kinase 2 (Homo sapiens) (UniProt Q92630).
T2 sequence (whole entry): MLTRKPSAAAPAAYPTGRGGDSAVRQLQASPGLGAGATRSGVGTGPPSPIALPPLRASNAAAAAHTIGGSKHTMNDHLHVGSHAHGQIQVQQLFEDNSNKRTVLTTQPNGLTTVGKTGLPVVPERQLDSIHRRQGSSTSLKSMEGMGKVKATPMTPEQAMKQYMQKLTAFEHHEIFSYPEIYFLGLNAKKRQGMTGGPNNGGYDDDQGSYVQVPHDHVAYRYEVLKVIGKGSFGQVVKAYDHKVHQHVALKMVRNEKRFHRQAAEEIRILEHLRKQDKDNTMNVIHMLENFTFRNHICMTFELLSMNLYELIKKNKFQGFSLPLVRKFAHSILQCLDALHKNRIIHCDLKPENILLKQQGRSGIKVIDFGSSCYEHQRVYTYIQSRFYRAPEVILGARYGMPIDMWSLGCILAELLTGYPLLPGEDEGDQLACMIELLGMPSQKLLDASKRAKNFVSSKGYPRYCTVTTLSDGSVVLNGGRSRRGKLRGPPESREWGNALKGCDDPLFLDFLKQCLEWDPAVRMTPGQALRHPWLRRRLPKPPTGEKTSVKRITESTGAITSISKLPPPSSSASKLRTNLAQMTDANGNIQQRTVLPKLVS
To be noted: at 10 µM.

The target of test [3] is Ephrin type-A receptor 2 (Homo sapiens) (UniProt P29317). The conditions noted are these: at 1 µM.
Chain of Ephrin type-A receptor 2 (Homo sapiens) (P29317 whole entry): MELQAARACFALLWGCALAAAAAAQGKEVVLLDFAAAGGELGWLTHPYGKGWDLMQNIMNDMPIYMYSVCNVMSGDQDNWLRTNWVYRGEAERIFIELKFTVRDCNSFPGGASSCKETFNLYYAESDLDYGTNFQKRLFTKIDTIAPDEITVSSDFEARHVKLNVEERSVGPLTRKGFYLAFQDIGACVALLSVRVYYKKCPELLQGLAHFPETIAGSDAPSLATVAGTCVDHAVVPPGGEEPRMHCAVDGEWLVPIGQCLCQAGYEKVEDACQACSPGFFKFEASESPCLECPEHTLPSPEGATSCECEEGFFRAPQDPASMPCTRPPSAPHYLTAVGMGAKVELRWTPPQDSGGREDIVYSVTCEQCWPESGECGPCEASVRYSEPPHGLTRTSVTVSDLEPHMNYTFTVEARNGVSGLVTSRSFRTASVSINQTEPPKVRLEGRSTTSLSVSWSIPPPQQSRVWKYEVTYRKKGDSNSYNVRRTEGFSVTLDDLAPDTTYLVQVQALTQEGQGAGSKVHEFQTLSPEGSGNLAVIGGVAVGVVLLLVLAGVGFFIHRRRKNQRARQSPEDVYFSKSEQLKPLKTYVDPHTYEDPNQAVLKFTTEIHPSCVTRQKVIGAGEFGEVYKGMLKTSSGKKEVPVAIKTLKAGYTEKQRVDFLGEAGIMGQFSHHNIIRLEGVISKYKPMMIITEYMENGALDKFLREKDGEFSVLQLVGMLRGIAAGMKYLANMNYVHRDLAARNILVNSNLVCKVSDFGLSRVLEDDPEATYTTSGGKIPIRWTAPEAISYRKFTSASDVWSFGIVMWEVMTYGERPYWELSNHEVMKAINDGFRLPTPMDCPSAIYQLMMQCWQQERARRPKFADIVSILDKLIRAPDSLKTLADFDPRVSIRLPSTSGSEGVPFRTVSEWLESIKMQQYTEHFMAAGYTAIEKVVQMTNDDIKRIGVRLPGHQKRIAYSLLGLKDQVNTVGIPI
Test [4] has the same target. To be noted: at 10 µM.
Test [5] deals with T3, Ephrin type-A receptor 1 (Homo sapiens) (UniProt P21709).
T3 sequence (whole entry): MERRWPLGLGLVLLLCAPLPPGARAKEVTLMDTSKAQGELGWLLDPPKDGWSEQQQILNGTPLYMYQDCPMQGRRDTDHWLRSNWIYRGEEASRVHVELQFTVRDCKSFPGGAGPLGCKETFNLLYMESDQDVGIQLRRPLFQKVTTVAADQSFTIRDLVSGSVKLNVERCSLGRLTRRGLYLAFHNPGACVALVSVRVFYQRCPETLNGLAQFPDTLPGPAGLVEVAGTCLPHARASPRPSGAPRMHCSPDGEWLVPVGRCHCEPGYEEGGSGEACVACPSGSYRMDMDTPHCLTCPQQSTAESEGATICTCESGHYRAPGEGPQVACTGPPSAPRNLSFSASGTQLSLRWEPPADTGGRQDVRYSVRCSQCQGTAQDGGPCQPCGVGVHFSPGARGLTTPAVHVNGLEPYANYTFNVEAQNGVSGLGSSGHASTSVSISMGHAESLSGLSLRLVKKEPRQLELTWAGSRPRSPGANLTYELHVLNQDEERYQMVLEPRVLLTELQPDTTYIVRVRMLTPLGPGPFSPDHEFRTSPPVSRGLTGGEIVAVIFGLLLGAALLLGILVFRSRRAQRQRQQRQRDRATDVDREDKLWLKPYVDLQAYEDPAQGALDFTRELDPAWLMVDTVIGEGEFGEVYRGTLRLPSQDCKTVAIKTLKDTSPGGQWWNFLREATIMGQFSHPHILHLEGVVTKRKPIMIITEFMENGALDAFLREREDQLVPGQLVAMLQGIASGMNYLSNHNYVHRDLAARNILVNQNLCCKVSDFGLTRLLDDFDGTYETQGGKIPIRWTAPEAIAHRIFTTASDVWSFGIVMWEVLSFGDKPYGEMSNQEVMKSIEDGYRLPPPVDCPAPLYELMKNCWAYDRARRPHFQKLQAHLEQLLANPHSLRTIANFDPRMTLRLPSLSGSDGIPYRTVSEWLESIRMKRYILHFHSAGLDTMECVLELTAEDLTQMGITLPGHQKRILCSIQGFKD
The conditions noted are these: at 1 µM.

Test [6] has as its target T3, Ephrin type-A receptor 1 (Homo sapiens). To be noted: at 10 µM.
Test [7] has as its target T2, Dual specificity tyrosine-phosphorylation-regulated kinase 2 (Homo sapiens). To be noted: at 1 µM.
Test [8] concerns the target T4, Ephrin type-A receptor 3 (Homo sapiens) (UniProt P29320).
T4 sequence (whole entry): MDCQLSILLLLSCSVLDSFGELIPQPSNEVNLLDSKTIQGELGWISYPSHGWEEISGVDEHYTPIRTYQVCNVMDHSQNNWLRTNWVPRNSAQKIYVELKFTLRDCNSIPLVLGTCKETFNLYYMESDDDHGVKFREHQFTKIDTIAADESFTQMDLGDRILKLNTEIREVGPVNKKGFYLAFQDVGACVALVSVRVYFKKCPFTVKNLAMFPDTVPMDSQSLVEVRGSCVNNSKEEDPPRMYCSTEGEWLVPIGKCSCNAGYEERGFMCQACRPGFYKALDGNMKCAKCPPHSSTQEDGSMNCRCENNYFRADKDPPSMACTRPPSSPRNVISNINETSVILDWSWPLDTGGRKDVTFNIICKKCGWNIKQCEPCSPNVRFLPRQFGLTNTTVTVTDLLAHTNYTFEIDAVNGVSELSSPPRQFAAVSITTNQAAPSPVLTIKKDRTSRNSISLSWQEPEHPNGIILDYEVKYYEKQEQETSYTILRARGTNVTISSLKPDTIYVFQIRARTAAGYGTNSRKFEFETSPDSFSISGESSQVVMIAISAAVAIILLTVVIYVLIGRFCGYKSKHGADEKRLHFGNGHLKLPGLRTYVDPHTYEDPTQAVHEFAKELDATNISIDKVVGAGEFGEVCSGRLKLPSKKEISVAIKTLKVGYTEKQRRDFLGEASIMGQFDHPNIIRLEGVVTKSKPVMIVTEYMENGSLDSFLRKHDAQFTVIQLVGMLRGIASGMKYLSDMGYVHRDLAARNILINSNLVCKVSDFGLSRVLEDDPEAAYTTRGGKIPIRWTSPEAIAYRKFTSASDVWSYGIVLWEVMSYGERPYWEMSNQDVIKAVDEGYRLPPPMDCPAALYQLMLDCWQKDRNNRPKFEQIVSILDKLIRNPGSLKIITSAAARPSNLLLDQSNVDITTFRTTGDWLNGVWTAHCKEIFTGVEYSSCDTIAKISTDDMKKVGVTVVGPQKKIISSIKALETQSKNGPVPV
The conditions noted are these: at 1 µM.

The target of test [9] is Epidermal growth factor receptor (Homo sapiens) (UniProt P00533). To be noted: at 1 µM.
Chain of Epidermal growth factor receptor (Homo sapiens) (P00533 whole entry): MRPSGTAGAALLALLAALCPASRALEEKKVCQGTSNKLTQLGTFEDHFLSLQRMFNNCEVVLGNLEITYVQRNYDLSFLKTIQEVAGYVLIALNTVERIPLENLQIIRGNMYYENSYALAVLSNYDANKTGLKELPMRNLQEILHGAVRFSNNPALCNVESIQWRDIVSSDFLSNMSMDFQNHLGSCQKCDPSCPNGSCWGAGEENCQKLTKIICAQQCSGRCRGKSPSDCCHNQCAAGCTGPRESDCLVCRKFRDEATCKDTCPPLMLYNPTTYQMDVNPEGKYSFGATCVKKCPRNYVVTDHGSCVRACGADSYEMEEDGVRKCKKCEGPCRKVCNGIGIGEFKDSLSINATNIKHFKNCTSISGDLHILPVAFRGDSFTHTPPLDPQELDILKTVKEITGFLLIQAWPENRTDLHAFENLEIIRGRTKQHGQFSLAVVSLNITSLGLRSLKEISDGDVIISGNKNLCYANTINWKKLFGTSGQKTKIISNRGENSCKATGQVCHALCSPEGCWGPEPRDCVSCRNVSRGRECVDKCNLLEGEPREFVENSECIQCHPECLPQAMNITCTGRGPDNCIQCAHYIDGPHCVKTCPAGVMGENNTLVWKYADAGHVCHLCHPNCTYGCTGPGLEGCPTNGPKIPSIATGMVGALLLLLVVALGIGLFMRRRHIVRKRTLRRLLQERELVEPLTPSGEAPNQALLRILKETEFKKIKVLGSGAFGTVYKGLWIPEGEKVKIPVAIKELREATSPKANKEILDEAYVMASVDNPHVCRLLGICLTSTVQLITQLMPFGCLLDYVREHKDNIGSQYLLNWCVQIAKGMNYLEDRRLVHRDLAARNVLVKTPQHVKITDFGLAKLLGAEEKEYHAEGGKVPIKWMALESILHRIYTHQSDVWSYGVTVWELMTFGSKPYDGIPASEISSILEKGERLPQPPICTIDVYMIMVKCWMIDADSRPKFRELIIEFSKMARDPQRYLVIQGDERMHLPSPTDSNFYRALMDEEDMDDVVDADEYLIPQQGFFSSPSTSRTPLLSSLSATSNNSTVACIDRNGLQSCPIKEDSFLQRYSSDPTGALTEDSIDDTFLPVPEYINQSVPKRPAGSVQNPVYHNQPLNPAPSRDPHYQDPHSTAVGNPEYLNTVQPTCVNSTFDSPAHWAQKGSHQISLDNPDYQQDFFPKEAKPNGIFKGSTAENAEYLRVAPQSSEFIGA
The target is the same in test [10]. To be noted: at 10 µM.

From ChEMBL document CHEMBL2218924, “A broad activity screen in support of a chemogenomic map for kinase signalling research and drug discovery” (Biochem J, 2013) come the findings set out here.

For `Fc1ccc(-c2nc3n(c2-c2ccncc2)CCS3)cc1`, the residual activity came to 91% in test [1], 91% in test [2], 99% in [3] and 87% in test [4].
With `CSc1nc(-c2ccc(F)cc2)c(-c2ccnc(NC(C)c3ccccc3)c2)[nH]1` (stereo not drawn), the residual activity in test [1] came out at 72%; in test [2], 86%; in test [5] it was 101%; in test [6] it was 78%; in test [3], 87%.
On to `O=C1Cc2c([nH]c3ccc([N+](=O)[O-])cc23)-c2ccccc2N1`, for which the residual activity in test [1] worked out at 7%; in test [7] it was 54%; in test [2] it was 71%; in test [5], 109%; in [6], 103%.
For the compound `Nc1ncnc2c1c(-c1ccc(Oc3ccccc3)cc1)cn2C1CCCC1`, the residual activity in [1] is 104%; in test [7], 91%; in test [2] it was 82%; in test [5], 72%; in test [6] it was 18%; in test [3], 100%. Further, the residual activity amounted to 55% in test [4] and 101% in [8].
On to `CCCCc1c(-c2ccc(O)cc2)[nH]c2nccnc12`, for which the residual activity in test [1] is 44%; in [7], 85%; in test [2] it was 34%; in test [5] it was 29%; in test [6], 47%; in test [3] it was 82%. Further, the residual activity in [4] is 60%; in test [8], 72%.
As to `O=C(c1cc2cc(O)ccc2[nH]1)c1cc2cc(O)ccc2[nH]1`, the residual activity in [1] amounted to 2%; in test [7], 81%; in test [2], 47%; in test [5], 83%; in test [6], 47%.
On to `Oc1cccc(-c2nc(N3CCOCC3)c3oc4ncccc4c3n2)c1`, for which the residual activity in [1] is 86%; in test [7], 94%; in [2], 98%; in test [9], 119%; in test [10], 119%; in test [5], 91%.
Take `O=c1cc(N2CCNCC2)oc2c(-c3ccccc3)cccc12`: the residual activity in test [1] is 66%; in test [7], 87%; in [2], 94%; in [5] it was 91%; in [6], 100%; in test [3], 99%. Moreover, the residual activity turned out to be 97% in test [4] and 91% in test [8].
On to `O=C(Nc1ccc(Cl)cc1)c1ccccc1NCc1ccncc1`, for which the residual activity in test [1] was 99%.
Take `O=C1Nc2ccc(Cl)cc2/C1=C/c1cc(Cl)c(O)c(Cl)c1`: the residual activity in test [1] is 17%; in test [7] it was 83%; in [2], 70%; in [5], 84%; in test [6], 87%; in [3], 99%. Moreover, the residual activity turned out to be 76% in test [4] and 91% in test [8].
As to `N#Cc1c(NC(=O)c2cccc3ccccc23)sc2c1CCCC2`, in [1], the residual activity stood at 134%.
Regarding `Nc1nccc(-c2c(-c3ccc(F)cc3)ncn2C2CCNCC2)n1`, the residual activity in test [1] turned out to be 21%; in [7], 83%; in test [2], 40%; in [10], 84%; in test [5] it was 119%; in test [6], 45%.
Turning to `COc1ccc(-c2cnc3c(-c4ccsc4)cnn3c2)cc1`, the results for the residual activity in [1], in [7] and in test [2] were 98%, 100% and 94%, respectively.
`COc1cc2nccc(Oc3ccc(NC(=S)NC(=O)c4ccccc4C)cc3)c2cc1OC`: the residual activity worked out at 92% in test [1]; 91% in [2]; 46% in [5]; 24% in [6]; 91% in [3]; 55% in [4]. The residual activity in test [8] worked out at 98%.
In the case of `O=C1NC(=O)c2c1c1c3ccccc3[nH]c1n1cncc21`, the residual activity in [1] was 6%; in test [7] it was 68%; in [2], 57%; in [5], 74%; in test [6] it was 50%; in test [3] it was 87%. Also, the residual activity was found to be 86% in test [4] and 91% in [8].
